The panel holds about 83,000 compounds, 20% with a hit somewhere; the sample as a whole holds those more often.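 A percent growth of 40 corresponds to 60% growth inhibition; 0 means no net growth; -100 means all cells died. Active threshold: below 10.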 Unmarked numbers belong to inactive results. Activity calls are given as the source filed them.
Experiments:
Assay in all cases: NCI-60 one-dose screen, 48 h (100 = growth as untreated, 0 = no growth, -100 = all killed)
Conditions in all cases: 10 µM unless noted
[1] = tested on: DU-145 prostate
[2] = tested on: K-562 leukemia
[3] = tested on: MALME-3M melanoma
[4] = tested on: MDA-MB-231 breast
[5] = tested on: RXF 393 renal
[6] = tested on: SF-268 CNS
[7] = tested on: SF-295 CNS
[8] = tested on: SF-539 CNS
[9] = tested on: UACC-257 melanoma
[10] = tested on: M14 melanoma

| Structure (SMILES) | growth [1] | growth [2] | growth [3] | growth [4] | growth [5] | growth [6] | growth [7] | growth [8] | growth [9] | growth [10] |
| --- | --- | --- | --- | --- | --- | --- | --- | --- | --- | --- |
| COc1ccc(C2CC(c3cc(OC)c(OC)c(OC)c3)=NO2)cc1OCCCCOc1cc2c(cc1OC)C(=O)N1CCC[C@H]1C=N2 (stereo not given in full) | 13.4% | 34.8% | -43.1% (active) | 11.7% | -67.1% (active) | 16.7% | 2.46% (active) | -39% (active) | 24.6% | -16.2% (active) |
| COc1ccccc1C(=O)Nc1cccc(NC(=O)c2ccoc2C)c1 | 53.3% | 8.76% (active) | 60.4% | 59.4% | 50.1% | 48.2% | 29.8% | 27.2% | 33.3% | 13.1% |
| Cn1cc(-c2nn3cc(-c4cccs4)nc3s2)c2cc(F)ccc21 | 51.1% | 15.5% | 21.2% | 34.5% | 64.4% | 45.2% | 28.2% | 24.3% | 63.4% | 6.34% (active) |
| Clc1c(Cl)[n+](Cc2ccc3ccccc3c2)cn1Cc1ccc2ccccc2c1 | 32.6% | -3.01% (active) | -14.1% (active) | 7.04% (active) | -7.52% (active) | 20.8% | 45.6% | 58.6% | -37.7% (active) | -31.9% (active) |
| Cc1nn(-c2ccccc2)c(N)c1N=C1NC(=O)/C(=C/c2ccc(Br)cc2)S1 | 96.4% | 58.8% | 93.8% | 86% | 151% | 81.6% | 87.2% | 83.4% | 111% | 89.9% |
| C=C1C(=O)O[C@H]2[C@H]1CC/C(COC(=O)c1cc3cc(Cl)ccc3[nH]1)=C\CC[C@@]1(C)O[C@@H]21 | -96.1% (active) | -21.1% (active) | -76.9% (active) | -77.8% (active) | -88.7% (active) | -88.3% (active) | 39.2% | -90.4% (active) | -76.3% (active) | -56.9% (active) |
| Cc1ccc(/C=C/C(=O)c2cccc(OCCCOc3cccc(C(=O)/C=C/c4ccc(C)cc4)c3)c2)cc1 | 88.9% | 52.9% | 98.8% | 86.8% | 85.7% | 79.6% | 77.4% | 83.8% | 96.4% | 73.4% |
| CNC(=O)c1cc(Oc2cccc3nc(NC(=O)Nc4cc(C(F)(F)F)ccc4Cl)ccc23)ccn1 | 78.6% | 80.9% | 69.2% | 49.1% | 73.7% | 74.9% | 106% | 32.6% | 98.3% | 95.1% |
| O=C(c1c[nH]c2ccccc12)c1n[nH]c(=S)n1-c1cccc(Br)c1 | 103% | 84.6% | 95.4% | 76.9% | 104% | 95.4% | 102% | 106% | 97.4% | 99.3% |
| CCSc1oc(C)nc1[P+](c1ccccc1)(c1ccccc1)c1ccccc1 | 29.5% | 19.8% | 31.1% | 49.1% | 50.9% | 25% | 35.1% | 59.1% | 11.8% | 33.1% |
| C/C(=N\O)[C@@H]1CC[C@]2(CO)CC[C@]3(C)[C@H](CC[C@@H]4[C@@]5(C)CCCNC(C)(C)[C@@H]5CC[C@]43C)[C@@H]12 | 95% | 2.56% (active) | 95.4% | 90.9% | 80.8% | 84.7% | 92.5% | 93.3% | 97.6% | 87% |
| COc1cccc(-c2cc(-c3cccc(Cl)c3)c(C#N)c(=O)[nH]2)c1 | 88% | 31.3% | 69.8% | 96.1% | 75% | 79.1% | 74.2% | 74.5% | 85.5% | 58.3% |
| COC(=O)c1c2c(c(C)[n+]([O-])c1C)C(=O)C(NCc1cccc(Cl)c1)=CC2=O | 38.3% | 6.86% (active) | -96.2% (active) | 3.99% (active) | 34.3% | 16.2% | 42.5% | 4.07% (active) | -37.5% (active) | 1.44% (active) |
| COC(=O)c1c2c(n3ccccc13)C(=O)c1ccccc1C2=O | 69.4% | 54.9% | 55.8% | 64.4% | 72.1% | 74% | 64.5% | 89.5% | 70.4% | 63.6% |
| O=C(N/N=C\c1ccccc1S(=O)(=O)O)N/N=C/c1ccccc1S(=O)(=O)O | 106% | 97.9% | 105% | 102% | 112% | 102% | 101% | 111% | 93.2% | 102% |
| CC1=C(C(=O)Nc2ccccc2)C(c2ccc3c(c2)OCO3)NC(=S)N1 (stereo not given) | 111% | 118% | 100% | 106% | 129% | 106% | 105% | 102% | 107% | 93% |
| CCOC(=O)C1=C(C)C(Cl)=N/C1=C\c1[nH]c(Cl)c(C)c1C(=O)OCC | 111% | 91% | 107% | 93% | 115% | 101% | 111% | 100% | 91.4% | 87.1% |
| C#CC#CC#CC#CC#CC#CC#CC#CC[C@@H]1OC[C@@H](COC(=O)O[C@@H](C(=O)O[C@H]2C[C@@]3(O)[C@@H](OC(=O)c4ccccc4)[C@@H]4[C@]5(OC(C)=O)CO[C@@H]5C[C@H](O)[C@@]4(C)C(=O)[C@H](OC(C)=O)C(=C2C)C3(C)C)[C@@H](NC(=O)c2ccccc2)c2ccccc2)O1 | 102% | 7.18% (active) | 37.4% | 5.64% (active) | -12.3% (active) | 94.5% | 0.0837% (active) | -8.27% (active) | 95.5% | -6.06% (active) |
| CCOC(=O)C(=CNc1cnc(Nc2ccc(N3CCOCC3)cc2)nc1Oc1ccc(OC)cc1)C(=O)OCC | 73% | 49.2% | 39% | 59.7% | 89.2% | 69.7% | 75.9% | 24.7% | 87.4% | 63.7% |
| CC(=O)O[C@H]1C[C@@H]2C(C)(C)C(=O)CC[C@@]2(C)c2ccc(C(C)C)cc21 | 102% | 104% | 109% | 104% | 121% | 95.8% | 100% | 110% | 107% | 104% |
| CC1=C2[C@@H](CC1)[C@]1(C)O[C@@](C3CCCCC3)(C[C@H]1OC(=O)CO)[C@H]2OC(=O)/C=C/c1ccccc1 | 89.3% | 63.5% | 79.5% | 86.4% | 39.9% | 31.9% | 86.5% | 102% | 84.5% | 91.6% |
| CCOC(=O)C(Cc1ccc(OC)cc1)C(=O)OCC | -35.4% (active) | 15.2% | 58.1% | 47.5% | -11.3% (active) | 30.2% | 30.4% | 19.9% | 25.3% | 46.3% |
| COc1ccc(/C=C/c2ccc3ccccc3n2)c(OC)c1 | 91.2% | 19.8% | 50% | 58.9% | 90.7% | 98.7% | 60.2% | 83.3% | 84.8% | 45.3% |
| COc1ccc(C2=NN(C(C)=O)C(c3cn(-c4ccccc4)nc3-c3ccc(Cl)cc3)C2)cc1 (stereo not given) | 17.4% | 13.1% | 52% | 17.2% | -10.5% (active) | 27.2% | 42.4% | 15.8% | 66.4% | 17.2% |
| COc1ccc(/C=C2\COc3ccc(O)cc3C2=O)cc1 | 111% | 24% | 96.1% | 92.8% | 115% | 99.4% | 108% | 102% | 106% | 90.8% |
| CN(C)CCN1C(=O)c2cccc3c(/C=C/CN4C(=O)c5cccc6cccc(c56)C4=O)ccc(c23)C1=O | 113% | -46.8% (active) | -62.4% (active) | -57.4% (active) | 57% | 101% | 106% | 92.8% | 92% | 77.9% |

From PubChem BioAssay (NCI)
